Here are results for 27 compounds from PubChem BioAssay (NCI).

About 83,000 compounds went through this panel and 20% of them were active in at least one assay; those are over-represented in the sample as a whole.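 Activity criterion: percent growth below 10, measured after cells in 96-well plates were exposed to a single compound concentration for 48 hours.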 Activity calls are given as the source filed them.

In the assay the test system is HL-60(TB) leukemia. The assay can be described thus: NCI-60 one-dose screen, 48 h (100 = growth as untreated, 0 = no growth, -100 = all killed). Conditions: 10 µM unless noted.
In the case of `O=C1Nc2ccccc2/C1=C/c1ccc(COCC2CO2)n1-c1ccc(O)cc1` (configuration not stated), the growth is 103% (inactive). For the compound `CN1CCN(Cc2ccc(NC(=O)c3cncc(C#Cc4cnn5cccnc45)c3)cc2C(F)(F)F)CC1`, the growth is -19% (active). For the compound `CN1CCN(Cc2ccc(NC(=O)c3cncc(C#Cc4[nH]nc5ncncc45)c3)cc2C(F)(F)F)CC1`, the growth is 21.5% (inactive). Turning to `COc1cc(C2CC(c3ccc(Nc4nc(NCCO)nc(Nc5ccc(Cl)cc5)n4)cc3)=Nc3c(N)nc(N)nc3N2)cc(OC)c1OC` (configuration not stated), the growth is 25% (inactive). As for `Cc1ccc2sc3c(c2c1)OC(N)=C(C#N)C3c1cccc(F)c1` (configuration not stated), the growth is -0.493% (active). As to `C#C[C@]1(O)CC[C@H]2[C@@H]3CC=C4c5sc(C6CC6)nc5CC[C@]4(C)[C@H]3CC[C@@]21C`, the growth is 58.8% (inactive). Take `O=C(CN1CCN(c2cc(=O)n(-c3ccccc3)c3ccccc23)CC1)Nc1cccc(C(F)(F)F)c1`: the growth is 28.6% (inactive). Regarding `Cn1c(SCC(=O)c2cccs2)nc2ccccc2c1=O`, the growth was 91.8% (inactive).

As for `COc1cccc(N2CCN(c3ncnc4c3[nH]c3ccc(F)cc34)C[C@H]2C)c1`, the growth was 33% (inactive). Consider `CCN(CC)CCOc1ccc(C(=C(C)Cc2ccc(OC)cc2)c2ccc(OCCN(CC)CC)cc2)cc1`, for which the growth was -42.3% (active). Take `Fc1ccc(-c2cc3nc(C(Cl)Cl)nc(-c4ccc(F)cc4)n3n2)cc1`: the growth is -1.81% (active).

On to `CN1CCN(Cc2ccc(NC(=O)c3cncc(C#Cc4cnc5ccc(O[C@H]6CCOC6)nn45)c3)cc2C(F)(F)F)CC1`, for which the growth is -41.2% (active). With `O=C(CSc1nc2ccccc2c(=O)n1-c1ccccc1)N/N=C/c1ccc(Oc2ccc(Br)cc2)cc1`, the growth is 105% (inactive). In the case of `CCCCSC1=C(Cl)CN(c2ccc(Cl)cc2)C1=O`, the growth is 85.4% (inactive).

On to `CN(c1ccc(F)cc1)S(=O)(=O)c1ccc(-c2cnc(C3CC3)o2)cc1`, for which the growth was -15.8% (active). For the compound `CC(C)=CCc1c2c(c(O)c3c1O[C@]14C(=C[C@@H]5C[C@H]1C(C)(C)O[C@@]4(C/C=C(/C)C(=O)O)C5=O)C3=O)CC(O)C(C)(C)O2` (some centres not stated), the growth is -17.2% (active). On to `O=C(CSc1nc2ccccc2c(=O)n1-c1ccccc1)Nc1ccc(S(=O)(=O)Nc2nccs2)cc1`, for which the growth was 78.7% (inactive). With `O=C1Nc2ccc(Cl)cc2/C1=C/c1ccc(OCC(=O)c2ccc(Br)cc2)cc1`, the growth was 110% (inactive). To `COc1ccccc1NCc1cccn1Cc1ccc(F)cc1` belongs 104% (inactive); to `COc1ccc(-c2c(C(N)=O)c(N)n(Cc3nc4ccccc4[nH]3)c(=O)c2C#N)c(OC)c1`, 106% (inactive); to `COc1cc(-c2nn(C(C)(C)C)cc2-c2ccnc(NCCCNS(=O)(=O)c3ccc(F)cc3)n2)ccc1Cl`, 101% (inactive). For `Cn1ccnc1C(=O)/C=C/c1ccc(NC(=O)c2ccc(F)cc2)cc1`, the growth is 11.8% (inactive). Take `Brc1ccccc1/C=N/Nc1nc(N/N=C/c2ccccc2Br)nc(N2CCOCC2)n1`: the growth is 80.5% (inactive).

On to `COc1ccc(C(=O)c2c(N)c(C#N)cn2-c2cccc(OC)c2)cc1`, for which the growth was 3.83% (active). As to `COc1cc(Nc2c(C#N)cnn3cc(-c4cnn(CC(C)(C)O)c4)cc23)ccc1Cl`, the growth is 47.8% (inactive). To `CNC(=O)c1cc(-n2ccc3cc(NC(=O)Nc4ccc(N5CCN(C)CC5)c(C(F)(F)F)c4)ccc32)ccn1` belongs 65.8% (inactive); to `C#C[C@]1(O)CC[C@H]2[C@@H]3CC=C4c5sc(Nc6ncccc6C)nc5CC[C@]4(C)[C@H]3CC[C@@]21C`, -29.6% (active).
